NALP1 yeast inh – NALP1 inhibition | inhibition, % at 10 µM | AID 2071 | S. cerevisiae NALP1/ASC/caspase-1 growth, X-gal OD620, 72 h | 280,000 tested, 0.61% active; in the data active means inhibition mostly above about 24%, no sharp cut-off; inactive means mostly below about 32%
tim23-1 inh – tim23-1 yeast growth inhibition; S. cerevisiae tim23-1 growth, BacTiter-Glo luminescence, 24 h; inhibition, % at 20 µM; 330,000 tested, 1.3% active; AID 463212;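 active means growth inhibition of the mutant yeast at or above 50%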;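 further: temperature-sensitive mutant grown at 25 °C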
NLRP3 yeast inh – inhibitors of NALP3 inflammasome in yeast. Yeast reconstituted NLRP3/ASC/caspase-1, beta-gal luminescence, 24 h. inhibition, % at 10 µM. 330,000 tested, 0.39% active. AID 2825;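 active means inhibition of 50% or more; inactive means inhibition below 50%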
TIM10 inh – inhibits growth of TIM10 yeast strain; inhibition, % at 10 µM; AID 463195; S. cerevisiae TIM10 strain growth, BacTiter-Glo luminescence, 24 h; 330,000 tested, 1.4% active;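 active means inhibition of 40% or more at the single tested concentration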;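 further: wild-type TIM10 isogenic control strain grown at permissive 25 °C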
tim10-1 inh – growth inhibitors of tim10-1 mutant yeast | S. cerevisiae tim10-1 ts strain growth, BacTiter-Glo, 24 h | inhibition, % at 20 µM | 330,000 tested, 2.2% active;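 active means inhibition of at least 40%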;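 further: mutant grown at 25 °C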
tim10-1 confirm – tim10-1 yeast growth inhibition, confirmed. shares compounds with tim10-1 inh. S. cerevisiae tim10-1 ts strain growth, BacTiter-Glo, 24 h. inhibition, % at 20 µM. 7,400 tested, 56% active;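 active means inhibition of yeast growth at or above a set limit in either of two repeat tests at 20 µM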;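 further: tim10-1 mutant grown at permissive 25 °C to find synthetic lethal compounds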
TIM10 conf – TIM10 yeast growth inhibition, confirmed; shares compounds with TIM10 inh; S. cerevisiae tim10 strain growth, BacTiter-Glo luminescence, 24 h; inhibition, % at 10 µM; 4,600 tested, 63% active;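 active means inhibition of yeast growth at or above a set limit in either of two replicates at 10 µM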; further: this counterscreen used the strain with wild-type TIM10
tim23-1 conf – tim23-1 yeast growth inhibition, confirmed; 4,400 tested, 83% active; S. cerevisiae tim23-1 growth, BacTiter-Glo luminescence, 24 h; inhibition, % at 20 µM; AID 463218; shares compounds with tim23-1 inh;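 active means inhibition above about 39% in either of two replicate wells at 20 µM, limit read from the data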;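 further: temperature-sensitive tim23-1 mutant grown at 25 °C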
A number is an active result; 0 = inactive; - = not tested or not shown. Only some compounds are listed: those with a hit (about 4.1% of all), similar ones and a draw of the others.

SMILES | NALP1 yeast inh | tim23-1 inh | NLRP3 yeast inh | TIM10 inh | tim10-1 inh | tim10-1 confirm | TIM10 conf | tim23-1 conf
O=C(/C=C/c1cccc([N+](=O)[O-])c1)c1cccs1 | 0 | 52 | 0 | 69 | 57 | 52 | 72 | 49
O=C(OCc1nc2ccccc2s1)c1ccc(Br)o1 | 0 | 0 | 0 | 0 | 0 | - | - | -
CCOC(=O)N/N=C\c1ccc([N+](=O)[O-])s1 | 0 | 87.5 | 0 | 0 | 53.4 | 38.3 | - | 66.2
N#Cc1cn(-c2ccccc2)nc1-c1ccc2c(c1)OCCO2 | 0 | 0 | 0 | 0 | 0 | - | - | -
Cc1ccc(NC(=O)c2nc(S(=O)(=O)Cc3ccccc3C)ncc2Cl)cc1C | 0 | 68 | 0 | 0 | 42 | 0 | - | 60
O=C(O)c1cccc(N/N=C/c2cc(Br)cc(Br)c2O)c1 | 0 | 78 | 0 | 0 | 49 | 42 | - | 74
CCOc1ccccc1NC(=O)c1nc(S(=O)(=O)Cc2cccc(C)c2)ncc1Cl | 0 | 81 | 0 | 41 | 44 | 44 | 71 | 83
COc1ccc(C(=O)CC(Nc2ccc([N+](=O)[O-])cc2)c2ccc(Cl)cc2)cc1 (stereo unspecified) | 0 | 0 | 0 | 0 | 0 | - | - | -
O=C(Nc1ccccc1Cl)c1ccc([N+](=O)[O-])o1 | 0 | 67 | 0 | 48 | 50 | 56 | 57 | 68
COc1ccc(C(=O)c2c(C(F)(F)F)oc3c2C(=O)c2ccccc2C3=O)cc1OC | 0 | 67 | 0 | 0 | 52 | 40 | - | 68
O=C(N/N=C/c1cc(Br)c(Br)o1)c1ccc2c(c1)OCCO2 | 0 | 53 | 0 | 57 | 65 | 53 | 59 | 80
CC(=O)C1=C(C)OC(N)=C(C#N)C1c1cccc2ccccc12 (stereo unspecified) | 0 | 0 | 0 | 0 | 0 | - | - | -
C(=N\Nc1nc(-c2ccccc2)cs1)/c1cccnc1 | 0 | 0 | 0 | 0 | 0 | - | - | -
CCOc1cc(/C=C2/C(=O)ON=C2C)ccc1O | 0 | 0 | 0 | 0 | 0 | - | - | -
CCN1C/C(=C/c2cccc([N+](=O)[O-])c2)C(=O)/C(=C/c2cccc([N+](=O)[O-])c2)C1 | 0 | - | - | - | - | - | - | -
CCOc1ccc(CN(C)C(=O)[C@H](Cc2ccccc2)NC(=O)OCc2ccccc2)cc1OC | 0 | 0 | 0 | 0 | 0 | - | - | -
C=C(C)CSc1nnc2n(C)c(=O)c3c4c(sc3n12)CCC4 | 0 | 53 | 0 | 0 | 46 | 0 | - | 54
Cc1ccc(C(=O)Nc2ccc(S(=O)(=O)N3CCc4ccccc4C3)cc2)o1 | 0 | 0 | 0 | 0 | 0 | - | - | -
O=C(c1ccccc1)c1c[nH]cc1-c1ccccc1 | 0 | 0 | 0 | 0 | 0 | - | - | -
N#C/C(=C\c1ccc(O)cc1)C(=O)NCc1ccccc1 | 0 | 0 | 0 | 0 | 0 | - | - | -
Cc1ccc(NC(=O)CN(C)S(=O)(=O)c2ccc(Br)s2)cc1F | 0 | 0 | 0 | 0 | 0 | - | - | -
O=C(ONC1=NCCCCC1)c1ccc([N+](=O)[O-])cc1 | 0 | 86 | 0 | 83 | 52 | 34 | 84 | 66
O/C=c1\ccc2cccc3nc(C(F)(F)F)nc1c23 | 0 | 50 | 0 | 52 | 63 | 54 | 51 | 50
Cc1cccc(C(=O)O/N=C2/CC3CCC2(C)C3(C)C)c1 (stereo unspecified) | 0 | 59 | 0 | 65 | 50 | 65 | 70 | 66
Cc1ccc(C(=O)ONc2ccc(N=O)cc2)cc1 | 0 | 71.4 | 0 | 0 | 58.0 | 49.1 | - | 63.2
SMILES | NALP1 yeast inh | tim23-1 inh | NLRP3 yeast inh | TIM10 inh | tim10-1 inh | tim10-1 confirm | TIM10 conf | tim23-1 conf
N#C/C(=C/c1ccccc1[N+](=O)[O-])C(=O)NCc1ccco1 | 0 | 60 | 0 | 60 | 52 | 45 | 0 | 54
CCOC(=O)C(C)Sc1nc2c(cnn2-c2ccc(F)cc2)c(=O)[nH]1 (stereo unspecified) | 0 | 0 | 0 | 0 | 0 | - | - | -
CC(C)(C)C(=O)O/N=C(\N)COc1cccc(Cl)c1 | - | 80 | 0 | 67 | 40 | 0 | 74 | 69
S=c1[nH]nc(-c2ccncc2)n1/N=C/C(Cl)=C\c1ccccc1 | 0 | 58 | 0 | 67 | 56 | 50 | 58 | 48
CCOC(=O)C1=C(C)NC(C)=C(C(=O)OCC)C1C(=O)OCC(=O)N(C)Cc1ccccc1 | - | 0 | 0 | 0 | 0 | - | - | -
CCc1ccc2nc(N(CCCN(C)C)C(=O)c3ccc(S(=O)(=O)N4CCc5ccccc5C4)cc3)sc2c1 | 0 | 0 | 0 | 0 | 0 | - | - | -
O=c1cc(-c2ccccc2)cc(-c2ccccc2)n1O | - | 80 | 0 | 0 | 47 | 0 | - | 68
CCOC(=O)/C(C#N)=C1\C(=O)N(Cc2ccccc2)c2ccccc21 | 0 | 53 | 0 | 0 | 43 | 0 | - | 53
O=C1c2cccc3cc([N+](=O)[O-])cc(c23)C(=O)N1CC1CCCO1 (stereo unspecified) | - | 52 | 0 | 0 | 41 | 0 | - | 44
COc1cc(NC(=O)CC(C)S(=O)(=O)c2ccc3c(c2)NC(=O)CO3)cc(OC)c1OC (stereo unspecified) | 0 | 0 | 0 | 0 | 0 | - | - | -
CCCNC(=O)c1nnsc1S(=O)c1ccc(Cl)cc1 (stereo unspecified) | 103 | 82 | 0 | 83 | 91 | 87 | 96 | 91
COC(=O)c1[nH]c2cc(C)ccc2c1NC(=O)CN1CCCc2ccccc21 | 0 | 0 | 0 | 0 | 0 | - | - | -
CC(=O)/C(=C/c1ccccc1)C(=O)Nc1ccccc1C | 0 | 68 | 0 | 72 | 61 | 52 | 63 | 54
O=C(Nc1ccc2oc(-c3ccncc3)nc2c1)c1ccccc1F | 0 | 0 | 0 | 0 | 0 | - | - | -
CCOc1cc(/C=C2/C(=O)ON=C2C)ccc1OCc1ccccc1F | 0 | 58 | 0 | 0 | 52 | 0 | - | 52
CS(=O)(=O)N1CCc2cc(C(=O)Nc3ccc(Cl)cc3)ccc21 | 0 | 0 | 0 | 0 | 0 | - | - | -
Cn1cc(/C=C/C(=O)c2ccccc2)c2ccccc21 | - | 0 | 0 | 0 | 0 | - | - | -
O=C(/C(=C\c1ccccc1)c1nc2ccccc2[nH]1)c1ccc(Cl)cc1 | 0 | 51 | 0 | 0 | 43 | 34 | - | 62
O=C(O)/C(=C\c1cccs1)c1ccccc1 | 0 | 0 | 0 | 0 | 0 | - | - | -
Cc1ccc(OCCCC(=O)N(C)CC(=O)Nc2ccccc2Cl)cc1 | - | 0 | 0 | 0 | 0 | - | - | -
O=C(CSCc1ccccc1Br)N/N=C/c1ccc2c(c1)OCO2 | 0 | 60 | 0 | 0 | 51 | 46 | - | 50
O=[N+]([O-])c1ccc(C=Nc2cccc3ccccc23)s1 | 0 | 78.8 | 0 | 0 | 76.7 | 77.0 | - | 69.7
O=C(Nc1ccccc1)N1CCn2c1nc1ccccc12 | 0 | 0 | 0 | 0 | 0 | - | - | -
COc1ccc(CS(=O)(=O)/C(Cl)=C(/Cl)C(=O)Nc2ccc(OC)nc2)cc1 | 0 | 72 | 0 | 52 | 73 | 66 | 58 | 76
CCOC(=O)C1=C(Cc2ccc(Cl)cc2)C(=O)c2ccccc2C1=O | 0 | 67.4 | 0 | 57.1 | 64.5 | 66.7 | 57.9 | 63.5
